# Compound activity from PubChem.
# Rows were chosen to be rich in hits. Some 5.4% of all compounds tested hit in one or more screens of this group.
# Gal4-VP16 FLuc: inhibits Gal4-VP16 luciferase reporter, ROR gamma counter-screen. AID 2546. 310,000 tested, 3.5% active. Drosophila S2 Gal4-VP16 UAS-luciferase, luminescence, 20 h. Potency, µM (doses to about 53.6 µM), for the others: at the top dose activity, negative = inhibition, hits mostly inhibitors;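 further: Gal4-VP16 expression switched on by copper sulfate through the metallothionein promoter; potency means the concentration at half of the fitted maximal effect; on the % scale 0 is the no-effect control and ±100 the full control effect; nearly all actives have a fitted effect of over 50% in size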
# Six1-Eya2 inh: Six1/Eya2 interaction inhibition; AlphaScreen GST-Six1/His-Eya2 binding, biochemical; active compounds read low; activity change, % (concentration not given with the values); 360,000 tested, 0.56% active; AID 651725; in the data active means activity change below about -65%; inconclusive means mostly about -30% to -63%; further: on the % scale 0 is the no-effect control and ±100 the full control effect
#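 Six1/Eya2 binding was read as AlphaScreen signal after compounds were pinned into GST-Six1 plus His-tagged Eya2 (5X stock 250/500 nM) in pH 8.0 Tris/NaCl/TCEP buffer, beads added, then incubated 1 h, 37 C, dark.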
# CtBP-E1A blk: blocks the CtBP interaction with E1A; AlphaScreen GST-E1A/His-CtBP binding, 1536-well; active compounds read low; activity change, % (no concentration beside the values); 340,000 tested, 0.49% active; AID 651724; in the data active means activity change below about -65%; inconclusive means mostly about -30% to -63%; further: on the % scale 0 is the no-effect control and ±100 the full control effect
#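 AlphaScreen with 125 nM GST-E1A and 125 nM His-CtBP (5X stocks) in Tris pH 8.0, 300 mM NaCl, BSA, Tween 20, TCEP. Compounds preincubated 2 h at 37 deg C, then glutathione donor/nickel acceptor beads added for 1 h at 37 deg C in dark.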
# RORgamma inh: blocks mouse ROR gamma transcriptional activity; P51450; Potency, µM (titrated, usually from 53.6 µM), without a hit: top-dose activity change, negative = inhibition, usual class: inhibitors; Drosophila S2 Gal4-RORgamma UAS-luciferase reporter, 20 h; 310,000 tested, 5.4% active; further: potency means the concentration at half of the fitted maximal effect; on the % scale 0 is the no-effect control and ±100 the full control effect; nearly all actives have a fitted effect of over 60% in size
# Target sequence (P51450 whole entry, looked up, the tested form may be a part): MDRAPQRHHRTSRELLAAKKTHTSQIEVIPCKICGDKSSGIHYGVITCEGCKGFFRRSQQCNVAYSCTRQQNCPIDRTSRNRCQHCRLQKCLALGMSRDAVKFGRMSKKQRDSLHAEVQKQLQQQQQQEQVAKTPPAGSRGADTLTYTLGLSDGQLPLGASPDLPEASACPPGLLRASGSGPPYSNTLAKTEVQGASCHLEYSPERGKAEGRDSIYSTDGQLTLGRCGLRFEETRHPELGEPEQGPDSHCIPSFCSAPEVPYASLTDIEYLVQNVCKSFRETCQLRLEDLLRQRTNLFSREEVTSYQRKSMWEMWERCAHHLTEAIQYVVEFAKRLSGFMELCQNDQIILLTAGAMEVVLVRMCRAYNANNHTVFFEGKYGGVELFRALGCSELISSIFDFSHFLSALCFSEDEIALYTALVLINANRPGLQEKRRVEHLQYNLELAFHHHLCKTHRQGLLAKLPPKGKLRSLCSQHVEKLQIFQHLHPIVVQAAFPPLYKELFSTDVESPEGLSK
#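 ROR gamma transcriptional activity was tracked as Gal4-UAS luciferase output in stably transfected Drosophila Schneider cells, with compound added 1 hr before 700 uM copper sulfate induction and a 20 hr ambient-temperature incubation.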
# p53 reactivator: re-activators of mutant p53. H1299 p53-A138V BP100-luciferase reporter, luminescence, 24 h. Potency, µM (doses to about 92.2 µM), for the others: top-dose activity change, positive = activation, usual class: activators. 320,000 tested, 0.063% active; further: potency means the concentration at half of the fitted maximal effect; % of control where 0% means no effect; nearly all actives have a fitted effect of over 45% in size
#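 H1299 (p53-null), stable ts p53-A138V + BP100-Luc; 1000 cells/well, Opti-MEM/10% FBS; cpd 4 pt, 1:5; 24 h, 37 deg C, 5% CO2; detection reagent 10 min RT; luminescence.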
# Numbers without * were called inactive; ? = inconclusive; · = not tested or not shown; [ ] = dose if it differs, or a comment. Unless noted, the call rests on the fitted dose curve; in most records, active means well fitted curve in the direction sought with a large enough effect; inconclusive means small, poorly fitted or top-dose-only effect, or another doubt; inactive means no such curve, though single readings can be large; an effect the other way counts as inactive or inconclusive.
SMILES,Gal4-VP16 FLuc,Six1-Eya2 inh,CtBP-E1A blk,RORgamma inh,p53 reactivator
Cc1ccccc1NC(=S)Nc1ccc(Br)cc1,11.2µM*,13.7,-6.9,11.2µM*,10.3%
CN(C)S(=O)(=O)Nc1ccc(Cc2ccncc2)cc1,·,2.0,1.5,·,·
CC1CC(C)(C)NC(=S)N1CCCC(=O)N1CCN(c2ccccc2F)CC1 (configuration not stated),?,-2.9,12.3,14.1µM*,-1.8%
Cc1ccc(-c2noc(C3CCCN(C(=O)c4ccc(F)cc4F)C3)n2)cc1 (configuration not stated),?,3.4,0.7,?,-7.8%
S=C(Nc1ccccn1)Nc1ccccc1Cl,-15.5%,-0.3,5.8,8.4%,12.1%
COc1ccc(NC(=S)N/N=C/c2ccc(F)c(F)c2)cc1,5.01µM*,-5.8,1.7,3.16µM*,5.5%
O=C(CN1C(=O)c2ccccc2C1=O)Nc1cccc(S(=O)(=O)Nc2ccccc2Cl)c1,6.1%,-67.8*,-68.4*,-6.2%,-3.3%
O=S(=O)(NNc1ncc(C(F)(F)F)cc1Cl)c1ccccc1,·,13.4,-14.4,·,8.5%
O=S(=O)(c1ccc(NC(=S)N/N=C/c2cccc(Oc3ccccc3)c2)cc1)N1CCOCC1,-6.9%,-3.4,-7.4,0.891µM*,15.9%
COc1cccc(-c2csc(N3CCN(C(=S)Nc4cccc(Cl)c4)CC3)n2)c1,17.8µM*,-16.6,7.7,2.82µM*,2.0%
O=C(NCCN1CCOCC1)C1(C(F)(F)F)CC(CCCO)CCCO1 (configuration not stated),-5.4%,·,·,17.0%,·
COc1ccc2cc(C(N)=O)/c(=N\NC(=O)c3ccccc3)oc2c1,?,-6.9,-16.5,12.6µM*,7.8%
O=C(N/N=C/c1ccoc1)c1cc(Br)ccc1O,3.98µM*,-14.3,-1.3,3.55µM*,3.9%
Cc1ccc(NC(=O)CCNC(=O)c2ccc(Br)cc2)nc1,14.5%,-3.3,-8.4,9.4%,24.6%
Cc1cc(C(=O)OCC(=O)NCc2ccc(Cl)cc2Cl)c(C)o1,·,0.2,0.5,·,-6.5%
C=CCNC(=S)Nc1ccc(C)cc1[N+](=O)[O-],3.9%,-7.5,5.6,?,?
O=C(O)CC1(CC(=O)NCc2cc(F)cc3c2OCOC3)CCCCC1,-1.5%,4.0,-0.6,2.9%,-2.3%
COc1ccc(OC)c(N/C=C/C(=O)c2ccccc2)c1,5.01µM*,-9.1,-9.8,4.47µM*,·
O=[N+]([O-])c1cc(S(=O)(=O)C(F)(F)F)ccc1Sc1nc2ccccc2s1,6.31µM*,-1.5,1.5,7.94µM*,-11.1%
COC(=O)c1ccc(COC(=O)CNC(=O)c2ccc(OC)cc2)cc1,·,-3.3,·,·,?
Cc1ccc(NC(=S)NC(=O)C2CCCC2)c(Br)c1,·,-0.2,-3.2,·,?
C=CCn1c2ccccc2c2n[nH]c(=S)nc21,3.55µM*,1.0,·,2.51µM*,-30.4%
CC[C@H]1OC(=O)[C@H](C)[C@@H](O[C@H]2C[C@@](C)(OC)[C@@H](O)[C@H](C)O2)[C@H](C)[C@@H](O[C@@H]2O[C@H](C)C[C@H](N(C)C)[C@H]2O)[C@](C)(O)C[C@@H](C)CN(C)[C@H](C)[C@@H](O)[C@]1(C)O,8.8%,5.2,-13.6,2.9%,·
COc1cc(/C=N/NC(N)=S)ccc1OCC(=O)Nc1ccc(C)cc1,-2.5%,-1.1,-5.4,-20.0%,1.2%
Cc1cc(C)c2c(=O)n(CC(=O)Nc3cccc(Cl)c3C)sc2n1,3.16µM*,-19.9,-6.4,?,-7.6%
SMILES,Gal4-VP16 FLuc,Six1-Eya2 inh,CtBP-E1A blk,RORgamma inh,p53 reactivator
COc1ccc(-c2cn3cc(C)ccc3n2)cc1F,3.98µM*,-5.2,-3.7,2µM*,-9.0%
Cc1nc(-c2ccccn2)nc(N(C)c2ccccc2)c1Cl,1.58µM*,4.8,-4.4,0.316µM*,5.0%
CC(NC(=O)CCC(=O)NCc1ccc(F)cc1)c1ccccc1 (configuration not stated),-17.6%,0.4,12.3,-22.8%,2.4%
COc1cc(C(=O)O[C@H]2C/C(C)=C/CC[C@@]3(C)O[C@@H]3[C@H](O)[C@@H]2C(C)C)cc(OC)c1OC,-8.7%,1.0,4.3,42.9%,-5.2%
CN(NC(=S)Nc1ccc(OC(F)F)cc1)C(=S)Nc1ccc(OC(F)F)cc1,12.6µM*,0.9,10.2,-29.4%,1.3%
CCNc1nc(SC(C)C(=O)OC)nc(N(C)C)n1 (configuration not stated),2.6%,5.4,6.5,33.7%,3.8%
CCN1C(=NCC(C)C)N[C@@H](c2ccccc2)[C@H](C(=O)OC)[C@H]1C,-3.8%,·,·,-1.6%,·
S=C(NCCSCc1ccc(Cl)c(Cl)c1)Nc1ccccc1,·,-4.4,-0.5,·,·
CC#CCN1c2ccccc2[C@]23C[C@@H](C(=O)OC)N(C(=O)NCCBr)C2=NC(C(=O)OC)=C(C(=O)OC)[C@H]13,·,-1.8,2.3,·,·
O=C(Nc1nncs1)C(Sc1ccccc1)c1ccccc1 (configuration not stated),-24.3%,0.5,0.3,11.2µM*,-12.8%
CC(NC(=O)C1CCCCC1)c1ccc2c(c1)OCCO2 (configuration not stated),-0.3%,12.8,-1.9,11.2%,20.4%
Cc1ccc(-c2nc3ccc(Cl)cc3c(=O)n2O)cc1,11.2µM*,0.7,-0.7,?,14.4%
Cc1cc(C(=O)NNC(=S)NC(=O)/C=C/c2ccccc2Cl)n[nH]1,12.6µM*,-90.8*,-98.9*,?,5.5%
COC(=O)N/N=C/c1ccc(-c2cc(Cl)cc(Cl)c2)o1,-7.3%,-6.2,-1.2,19.1%,-3.4%
OCCN(Cc1ccccc1)C(=S)Nc1ccc(F)cc1,4.9%,6.2,7.6,-24.2%,-1.4%
O=S(=O)(C/C(=C/CO)S(=O)(=O)c1ccccc1)c1ccccc1,4.47µM*,-8.2,0.2,3.98µM*,-31.4%
Cc1ccc(C(=O)NCCn2cc(SCC(=O)N3CCOCC3)c3ccccc32)cc1,-1.3%,-0.8,-5.8,12.6µM*,5.5%
O=C(N/N=C/c1ccc(-c2ccccc2Cl)o1)c1ccccc1,7.94µM*,?,-24.5,3.55µM*,?
CN(C)c1ccc(/C=C/c2nc3ccccc3c(=O)[nH]2)cc1,?,8.8,·,2µM*,38.1%
C/C(=N\NC(=O)c1ccc([N+](=O)[O-])c(C)c1)c1ccccc1Cl,?,-2.7,-3.7,7.94µM*,12.9%
NC(=O)C1(c2ccccc2)OC1c1ccccc1 (configuration not stated),·,9.6,1.9,·,6.3%
N=C1C(c2nc3ccccc3[nH]2)=C(O)CN1c1ccccc1,?,-12.8,-12.0,14.1µM*,22.8%
COCCNS(=O)(=O)c1cc(OC)ccc1OC,-16.9%,9.3,-7.3,0.6%,-5.7%
CCOC(=O)c1cc2c(nc1N)CCCC2,-15.6%,-6.5,-3.2,-15.4%,6.4%
